A short description of this experiment: Confirmatory qHTS for Identification of Small Molecule Activators of Huntingtin-Antisense Promoter Activity. In short, it runs like this:
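2,500 luciferase reporter HEK293 cells/well; 24 h culture; cpds up to 57.5 uM final, PTC124 50 uM ctrl; 24 h, 37C; Dual-Glo FLuc reagent, 10 min RT; lum. Norm.: vehicle 0%, zero RLU -100%.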

The source made the active and inactive calls. Entries that show only a call come without a potency. Calls come from the whole dose curve; as a rule, active = well fitted activation curve with a large enough effect; inconclusive = small, poorly fitted or top-dose-only effect; inactive = no such curve, though single readings can be large or run the other way.

Potency data for 15 compounds are collected here from PubChem BioAssay AID1508622 (National Center for Advancing Translational Sciences (NCATS), 2021).
Potency is the fitted concentration of half-maximal effect.

`CCN(c1ncnc2c1cnn2-c1cc(Cl)ccc1C)C1CCCCC1`: the Potency entry is “inactive”.
Turning to `Cc1cccc(C2C=C(c3ccc(F)cc3)Nc3nc4ccccc4n32)c1` (stereo not given), the Potency is 1.07 µM (active).
Regarding `COc1ccc(-c2nc3cc(NC(=O)Cc4ccc(Cl)cc4)ccc3o2)cc1OC`, the Potency entry is “inactive”.
As for `CCOc1ccc(S(=O)(=O)N(C(C)=O)c2ccc3oc(C)c(C(=O)OC)c3c2)cc1`, the entry is “inactive”; as for `CC[C@@H]1C(=O)N(C)c2cnc(Nc3ccc(C(=O)NC4CCC(N5CCN(CC6CC6)CC5)CC4)cc3OC)nc2N1C(C)C` (stereo not given in full), “inactive”; as for `Cc1ccc(CN2CCC(CNC(=O)c3cnn(-c4ccccc4Cl)c3C3CCN(C(=O)OC(C)(C)C)CC3)CC2)cc1`, “inactive”.
As for `CC1Cc2cc(S(=O)(=O)N(Cc3ccccc3)C(C)C)ccc2N1C(=O)C1CCC1` (stereo not given), the entry is “inactive”; as for `COc1ccc(CNC(=O)c2ccc3c(c2)CCN3S(=O)(=O)c2ccc(Cl)cc2)cc1`, “inactive”; as for `O=C1CCCc2cc(S(=O)(=O)NCC3CCC(C(=O)Nc4ccc(Cl)cc4)CC3)ccc2N1` (stereo not given), “inactive”.
Regarding `O=C(Nc1ccc(Br)cc1)c1cc(S(=O)(=O)NC2CCCC2)ccc1F`, the Potency entry was “inactive”.
In the case of `Cc1ccc(S(=O)(=O)C(CNC(=O)C(=O)NCCc2ccc(F)cc2)c2cccs2)cc1` (stereo not given), the Potency entry is “inactive”.
As for `COc1ccc(OC)c(CCNC(=O)C(C)n2nc(C)c3c(C)n(-c4ccc(C)cc4)nc3c2=O)c1` (stereo not given), the entry is “inactive”.
In the case of `O=C(CSc1nccn1Cc1ccc(F)cc1)Nc1nc2ccccc2s1`, the Potency result is “inactive”.
For the compound `CCc1ccc(NC(=O)Nc2cn(C)c(=O)c3ccccc23)cc1`, the Potency result is “inactive”.
`COc1ccc(CN2CCc3c(c(=O)n4ncc(C(=O)N5CCN(c6ccccc6OC)CC5)c4n3C)C2)cc1`: the Potency entry was “inactive”.
